# Screens: PubChem, several laboratories
# FGF22 binding – FGF22 (human) thermal shift binding. Q9HCT0. recombinant FGF22 thermal shift, SYPRO orange fluorescence; percent of sucrose octasulfate shift, DMSO zero. activity (Tm shift, normalised), % at 9.99 µM. 1.5% of 340,000 active;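 active means mean Tm shift, scaled 0 neutral to 100 positive control, at about 1.3% or above, every replicate too, limit read from the data; inconclusive means no clear call, values can overlap the other calls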
# MITF TRPM1 HTS – activators of MITF-driven TRPM1 promoter activity in SK-MEL-5 cells; 0.75% of 300,000 active; activation, % at 12.5 µM; SK-MEL-5 TRPM1-promoter luciferase, 24 h; % of positive control, neutral wells = 0; AID 588334;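 active means mean activation of at least 80% with every replicate also reaching 80%; inconclusive means mean reaches 80% but some replicate falls short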
# esBAF inh – inhibitors of esBAF chromatin remodeling in mouse ES cells | Bmi1-luciferase knock-in reporter, 24 h; 100% = twice the neutral-well signal | reporter increase, % at 12.5 µM | 2% of 350,000 active | AID 602393; in the data active means activation above about 40%; inconclusive means no clear call, values can overlap the other calls;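 further: a rise in the Bmi1 reporter signal indicates esBAF inhibition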
# SMARCA2 activ – increases SMARCA2 function in MMTV reporter cells. MG213 cells, MMTV-luciferase reporter, dexamethasone, overnight. activation, % at 9.1 µM. 1% of 370,000 active. AID 652017; in the data active means activation above about 7.8%
# MLL AF4-AF9 inh – inhibitors of human MLL-AF4/AF9 interaction | AlphaScreen, biotin-AF4 peptide binding to FLAG-AF9 | P42568 | inhibition, % at 10 µM | 0.47% of 350,000 active;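 active means every replicate reaching a set inhibition limit, whatever the replicate mean, cut at about 25% in these data; inconclusive means mean inhibition reaches that limit but some replicates miss it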
# Target sequence (P42568 whole entry, looked up): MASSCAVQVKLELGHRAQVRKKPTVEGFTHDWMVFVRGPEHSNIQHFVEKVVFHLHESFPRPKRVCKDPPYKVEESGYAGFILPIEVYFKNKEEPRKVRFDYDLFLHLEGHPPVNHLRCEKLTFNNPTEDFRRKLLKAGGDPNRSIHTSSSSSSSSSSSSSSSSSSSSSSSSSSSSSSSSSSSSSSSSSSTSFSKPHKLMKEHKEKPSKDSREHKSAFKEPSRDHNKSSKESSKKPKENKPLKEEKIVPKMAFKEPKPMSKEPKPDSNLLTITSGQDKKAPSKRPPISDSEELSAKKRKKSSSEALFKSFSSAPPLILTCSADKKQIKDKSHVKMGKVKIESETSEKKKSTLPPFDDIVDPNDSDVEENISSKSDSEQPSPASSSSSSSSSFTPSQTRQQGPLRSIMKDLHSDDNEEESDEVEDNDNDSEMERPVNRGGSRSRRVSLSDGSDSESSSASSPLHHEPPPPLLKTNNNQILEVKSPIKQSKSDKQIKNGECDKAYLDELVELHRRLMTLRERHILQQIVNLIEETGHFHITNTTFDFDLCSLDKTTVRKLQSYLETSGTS
# Wnt bcat act – activates Wnt/beta-catenin signaling in a reporter cell assay | activator, plate reader | 1.2% of 300,000 active | activation, % at 9.35 µM; in the data active means activation above about 30%, passing the limit was not always enough; inconclusive means no clear call, values can overlap the other calls
# A number is an active result; n = inactive; u = inconclusive; x = no result given. Most compounds without a hit are left out; they make up all but 4.3% or so of the library.
SMILES,FGF22 binding,MITF TRPM1 HTS,esBAF inh,SMARCA2 activ,MLL AF4-AF9 inh,Wnt bcat act
CSc1ccc(/C=N/N2CCN(C)CC2)cc1,n,n,n,n,n,32.3
C[C@H](CO)N1C[C@H](C)[C@H](CN(C)C(=O)Nc2ccc3c(c2)OCO3)Oc2c(NS(=O)(=O)c3ccccc3)cccc2C1=O,n,x,67.6,x,n,x
O=C(NCc1ccccc1)C(c1ccccc1)N(Cc1ccccc1)C(=O)Cc1ccccc1 (stereo unspecified),n,x,x,x,n,x
CC(=O)N1CCN(c2ccc(NC(=O)c3ccc4ccccc4c3)cc2)CC1,n,n,n,n,n,n
Clc1ccc(CN2CCN(N=Cc3c4ccccc4cc4ccccc34)CC2)cc1,x,x,x,n,x,x
CC(C)Cn1c(N)c(C(=O)COC(=O)c2ccc([N+](=O)[O-])o2)c(=O)n(C)c1=O,43,n,x,n,n,n
CCCNC(=O)[C@@H]1[C@@H](CO)[C@@H]2Cn3c(ccc(-c4cccc(F)c4)c3=O)[C@H]1N2C(C)=O,n,x,n,x,n,x
O=C(c1cc(-c2ccccc2)nc2ccccc12)N1CCCC1,n,n,n,n,n,n
Cn1ccsc1=NC(=O)c1ccc(S(=O)(=O)C(F)F)cc1,n,n,58,n,n,n
Cc1nc(N)sc1-c1csc(Nc2ccc(Cl)cn2)n1,n,n,n,n,n,n
O=C(Nc1ccc2c(c1)[C@H]1C[C@H](CC(=O)N3CCc4ccccc4C3)O[C@H](CO)[C@H]1O2)Nc1ccccc1F,n,x,n,x,n,x
Cc1cc(C)c(C)c(S(=O)(=O)NC(C(=O)O)C(C)C)c1C (stereo unspecified),43.2,n,n,n,n,n
O=C(Nc1ccc(N2CCCC2)cc1)c1ccc2ccccc2c1,n,n,n,n,n,32
CNc1sc(C(=O)c2cccs2)c(N)c1-c1nc2ccccc2s1,x,98,x,n,x,x
CC1(C)NC(=O)N(CCCCOc2ccc3ccccc3c2Cl)C1=O,x,n,52.7,n,x,x
C[C@H](CO)N1C[C@H](C)[C@@H](CN(C)C(=O)Nc2ccc3c(c2)OCO3)Oc2c(NC(=O)Nc3ccc(F)cc3)cccc2C1=O,n,x,n,x,n,x
COC(=O)/C(=C\c1ccc(O)cc1)c1nc2ccccc2[nH]1,44,n,x,n,n,n
C[C@@H]1CN([C@H](C)CO)C(=O)Cc2cc(NC(=O)CCC(F)(F)F)ccc2O[C@@H]1CN(C)Cc1ccc(C(F)(F)F)cc1,n,x,n,x,n,x
COc1ccc2nc(Nc3ccccc3)sc2c1,n,94.7,n,n,n,n
COc1ccc(N=c2cc(-c3ccc(OC)cc3)oc3ccccc23)cc1,x,n,x,n,x,119
FC(F)(F)c1cccc(-c2cc3nc(NCCOc4ccccc4)ccn3n2)c1,n,x,n,n,n,n
CCC(=O)N(C)C[C@@H]1Oc2cc(-c3cncnc3)ccc2S(=O)(=O)N([C@H](C)CO)C[C@@H]1C,x,x,n,x,n,x
COc1ccc(-c2noc(-c3ccccc3F)n2)cc1,n,n,n,n,n,n
CCCC(=O)Nc1sc2c(c1C#N)CCCC2,x,n,53,n,x,x
Cc1ccc(NC(=O)Nc2cccc([N+](=O)[O-])c2)nc1,43.0,n,x,n,n,n
SMILES,FGF22 binding,MITF TRPM1 HTS,esBAF inh,SMARCA2 activ,MLL AF4-AF9 inh,Wnt bcat act
C[C@@H]1CN([C@H](C)CO)C(=O)c2cc(NC(=O)Nc3cccc4ccccc34)ccc2O[C@@H](C)CCCCO[C@H]1CN(C)C(=O)c1ccccc1,n,x,n,x,n,x
Cc1ccc(S(=O)(=O)NNC(=O)c2cccc(O)c2)cc1,n,n,n,n,48.3,n
CN1C(=O)c2cc(NC(=O)c3cccc(F)c3)ccc2OC[C@H]2O[C@H](CC(=O)NC3CCC3)CC[C@@H]21,n,x,n,x,x,x
CC(C)NC(=O)Nc1cccc2c1O[C@H](CN(C)C(=O)NC1CCCCC1)[C@H](C)CN([C@@H](C)CO)C2=O,n,x,n,x,n,x
O=C(CSc1nncn1-c1cccnc1)Nc1ccccc1[N+](=O)[O-],n,n,n,n,n,n
CCn1c(COc2ccccc2)nc2ccccc21,x,n,58,n,x,n
Nn1c(SCc2ccccc2)nnc1-c1ccccn1,x,x,43,n,x,x
COCC#Cc1ccc2c(c1)O[C@H](CN(C)C)[C@@H](C)CN([C@@H](C)CO)S2(=O)=O,n,x,n,x,n,x
Oc1cccc(/C=C/c2ccc3cccc(O)c3n2)c1,n,n,n,n,n,40
CC(Sc1nc2ccccc2c(=O)n1C)C(=O)Nc1ccc2c(c1)OCCO2 (stereo unspecified),n,n,n,n,n,n
CN1c2ccc(-c3ccccc3)cc2[C@@H]2[C@@H](CCN2C(=O)Cc2ccccn2)[C@@H]1CO,n,x,n,x,n,x
O=C(Nc1ccc2ccccc2n1)C1CCCCC1,n,x,n,n,x,48.1
CCn1c(C)nc2cc(C(=O)N/N=C/c3ccccc3)ccc21,n,n,43,n,n,n
CC(C)[C@@H](CO)NC(=O)c1ccc2c3n(nc2c1)-c1ccc(Cl)cc1CO3,n,89.0,59.1,n,x,44.7
CC(=O)Nc1ccccc1C(=O)C(=O)Nc1cccc(C(=O)NC2CC2)c1,x,n,47.8,n,x,x
C=CCC[C@H](Cc1ccc(F)cc1)C(=O)OC[C@@H](NC(=O)[C@@H](CC=C)CC(=O)N[C@@H](CO)Cc1ccccc1)C(C)(C)C,6.2,n,n,n,n,n
O=C(O)C[C@@H]1C[C@@H]2c3cc(NC(=O)Nc4ccccc4F)ccc3O[C@@H]2[C@H](CO)O1,n,x,n,x,n,x
C[C@H](CO)N1C[C@H](C)[C@@H](CN(C)S(=O)(=O)c2ccccc2)Oc2ccc(NC(=O)Nc3ccc(C(F)(F)F)cc3)cc2CC1=O,n,x,x,x,n,x
CCCNC(=O)C[C@@H]1C[C@@H]2c3cc(NS(=O)(=O)c4ccccc4)ccc3O[C@@H]2[C@H](CO)O1,n,x,n,x,x,x
CC(C)C(=O)Nc1cccc(-c2nc3ccccc3o2)c1,x,n,41,n,x,x
O=C(Nc1ccc2c(c1)CCC2)c1cccc(F)c1,n,95,x,n,n,n
CCOC(=O)C(C)N1C(=O)S/C(=C/c2cc(C)n(-c3ccccn3)c2C)C1=O (stereo unspecified),x,n,n,n,x,47.1
O=C(NCc1cn(-c2ccccc2)nc1-c1ccccc1)c1cccc([N+](=O)[O-])c1,43.1,n,n,n,n,n
COc1ccc(CN2CCN(Cc3cccc(OC)c3)C(CCO)C2)cc1 (stereo unspecified),n,n,n,n,n,n
COc1ccccc1-c1nc(COc2ccc(Cl)cc2Cl)no1,n,149,x,n,n,54
SMILES,FGF22 binding,MITF TRPM1 HTS,esBAF inh,SMARCA2 activ,MLL AF4-AF9 inh,Wnt bcat act
COc1ccc(-c2csc(NCc3ccco3)n2)cc1C,x,u,66,x,x,x
O=[N+]([O-])c1ccc(/C=N/NC(=S)Nc2ccccc2F)o1,x,n,n,n,x,x
CCN(CC)CC(O)Cn1c(C)c(-c2ccccc2)c2cc([N+](=O)[O-])ccc21 (stereo unspecified),n,n,n,n,37,n
O=C(c1ccc2oc(CCc3ccccc3)nc2c1)N1CCC(O)CC1,n,91.5,n,n,n,n
CC(C)c1c(O)cc(-c2ccncc2)n(-c2ccc(Cl)cc2)c1=O,x,n,x,14.1,x,x
O=[N+]([O-])c1ccc(CSc2nc3ccccc3o2)cc1,x,97,x,n,x,n
Nc1ncc(C(=O)O)c(-c2ccccc2)n1,n,n,x,n,n,n
N/C(Cn1cncn1)=N\NC(=O)C(=O)Nc1cccc(C(F)(F)F)c1,43.1,n,n,n,n,n
